Among the data in PubChem BioAssay (Tox21) are Potency, outcome and activity change, positive = activation values, retold here.

Assay [1] deals with Nuclear receptor subfamily 1 group I member 3 (Homo sapiens) (UniProt Q14994). As to the kind of experiment: qHTS assay to identify small molecule antagonists of the constitutive androstane receptor (CAR) signaling pathway (AID 1224838). Further: nearly all actives have a fitted effect of over 40% in size. The settings on record: HepG2-CYP2B6-hCAR luciferase, CITCO-stimulated, 24 h; series mostly up to 92.4 µM. The method in brief:
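Compounds were titrated across 15 concentrations onto HepG2 cells double-stably expressing hCAR and a CYP2B6-2.2kb reporter, together with 50 nM CITCO (final). After 24 h at 37 C, luciferase activity was measured by luminescence.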

For assay [2] the target is unchanged. As to the kind of experiment: qHTS assay to identify small molecule agonists of the constitutive androstane receptor (CAR) signaling pathway (AID 1224839). Further: nearly all actives have a fitted effect of over 15% in size. Further: potency means the concentration at half of the fitted maximal effect.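 On activation: HepG2 cells stably carrying human CAR and a CYP2B6 luciferase reporter.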 The settings on record: HepG2 hCAR CYP2B6-luciferase, agonist mode, 24 h; series mostly up to 92.4 µM. The procedure, abridged: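 Stable hCAR/CYP2B6-2.2kb HepG2 line in DMEM with 10% FBS; compounds (15 concentrations) and 0.75 uM PK11195 final, 24 h at 37 C/5% CO2, then ONE-Glo luminescence after 30 min.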

Assay [3] concerns the target Thyrotropin receptor (Homo sapiens) (UniProt P16473). Put plainly: qHTS assay to identify small molecule agonists of the thyroid stimulating hormone receptor (TSHR) signaling pathway (AID 1224843; calls by dose curve; further: nearly all actives have a fitted effect of over 45% in size). As to conditions: TSHR-HEK293 cells, cAMP HTRF, agonist mode, 30 min; series mostly up to 92.4 µM. The method in brief: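 Steps: seed 800 TSHR-HEK293 cells per well; add test compound and hold 30 min at ambient temperature; dispense cAMP-d2 then anti-cAMP cryptate; incubate 1 h at ambient; measure fluorescence intensity.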

Assay [4] in a line: qHTS assay to identify small molecule agonists of the hypoxia (HIF-1) signaling pathway - cell viability counter screen (AID 1224844; calls by dose curve; further: nearly all actives have a fitted effect of over 50% in size). The settings on record: HRE-bla ME-180 viability, CellTiter-Glo luminescence, 17 h; series mostly up to 76.8 µM. The method in brief:
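Tox21 10K compounds were added to HRE-bla ME-180 cells (0.5% dialyzed FBS) and incubated 17 hrs at 37C; ATP-based CellTiter-Glo luminescence then reported cell viability in the same wells.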
Background: Quantitative high-throughput screening tests each substance at several concentrations.

The nature of assay [5]: qHTS assay to identify small molecule agonists of H2AX (AID 1224845; active means well fitted activation curve with a large enough effect in the signal ratio in the repeat runs, not every such curve was filed as active; the % refers to the signal ratio). The settings on record: CHO-K1 phospho-H2AX Ser139 HTRF, 3 h; series mostly up to 154 µM. The procedure, abridged:
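Wild-type CHO-K1 cells, plated overnight, exposed 3hr at 37C to 15 concentrations (0.76% DMSO final). Lysed, then HTRF anti-pH2AX (S139) cryptate and anti-H2AX-d2 antibodies, 24 hr room temperature; 665/620 nm emission read.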

A short description of assay [6]: qHTS assay to identify small molecule agonists of the hypoxia (HIF-1) signaling pathway (AID 1224846; active means well fitted activation curve with a large enough effect in the signal ratio in the repeat runs, not every such curve was filed as active; the % refers to the signal ratio). The settings on record: HRE-bla ME-180 cells, beta-lactamase ratio, 17 h; series mostly up to 76.8 µM. The procedure, abridged: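 Steps: seed ME-180 HRE-bla cells (2,000/well, 0.5% dialyzed FBS); incubate 5 hrs at 37C; pin-transfer compounds or DMSO; incubate 17 hrs; add LiveBLAzer B/G substrate CCF4-AM; measure reporter activation by FRET.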

The nature of assay [7]: qHTS assay to identify small molecule agonists of H2AX - cell viability counter screen (AID 1224847; calls by dose curve; further: top concentration of the series differs between compounds; nearly all actives have a fitted effect of over 30% in size). The settings on record: CHO-K1 viability, CellTiter-Glo luminescence, 3 h; series mostly up to 154 µM. The method in brief:
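Viability of CHO-K1 (wild type) cells after 3 hr compound exposure was measured by CellTiter-Glo luminescence.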

Assay [8] is described as follows: qHTS RealTime-Glo MT Cell Viability Assay in HepG2 cells - 24 hour (AID 1224867). Further: nearly all actives have a fitted effect of over 50% in size. As to conditions: RealTime-Glo luminescence; series mostly up to 76.8 µM. The procedure, abridged:
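Real-time, nonlytic viability: 600 HepG2 cells/well mixed with NanoLuc enzyme plus prosubstrate; 5 h settle, compound (DMSO) added by pintool; luminescence monitored over 40 h at 37 C.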

Assay [9] is described as follows: qHTS RealTime-Glo MT Cell Viability Assay in HEK293 cells - 32 hour (AID 1224868). Further: nearly all actives have a fitted effect of over 50% in size. Further: potency means the concentration at half of the fitted maximal effect. The settings on record: RealTime-Glo luminescence; series mostly up to 76.8 µM. The method in brief: (§1)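 Cells + reagent dispensed (600 cells/well, HEK293) → 5 h at 37 C/5% CO2 → 23 nL compound in DMSO pinned → 40 h at 37 C → luminescence read at 0, 8, 16, 24, 32, 40 h.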
A short description of assay [10]: A CellTox Green Cytotoxicity Assay to monitor cytotoxicity in HEK293 cells - 0 hour (AID 1224869). Further: nearly all actives have a fitted effect of over 50% in size. As to conditions: CellTox Green fluorescence; series mostly up to 76.8 µM. The method in brief:
(§2)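 Cytotoxicity was tracked continuously in HEK293 cells by a DNA-binding dye excluded from viable cells. Compounds were transferred in DMSO 5 h after seeding; fluorescence was recorded at intervals up to 40 h.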

Assay [11] can be described thus: qHTS RealTime-Glo MT Cell Viability Assay in HepG2 cells - 40 hour (AID 1224870). Further: nearly all actives have a fitted effect of over 50% in size. The settings on record: RealTime-Glo luminescence; series mostly up to 76.8 µM. The method in brief:
(§3)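 HepG2 cells (600/well) mixed with RealTime-Glo MT reagent, settled 5 h at 37 C/5% CO2 before compound addition. Nonlytic NanoLuc luminescence from viable-cell prosubstrate reduction read repeatedly during 40 h treatment at 37 C.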

The nature of assay [12]: A CellTox Green Cytotoxicity Assay to monitor cytotoxicity in HEK293 cells - 40 hour (AID 1224871). Further: nearly all actives have a fitted effect of over 45% in size. As to conditions: CellTox Green fluorescence; series mostly up to 76.8 µM. The method in brief: as §2
A short description of assay [13]: qHTS RealTime-Glo MT Cell Viability Assay in HEK293 cells - 16 hour (AID 1224872). As to conditions: RealTime-Glo luminescence; series mostly up to 76.8 µM. The procedure, abridged: as §1
A short description of assay [14]: qHTS RealTime-Glo MT Cell Viability Assay in HepG2 cells - 8 hour (AID 1224873). Further: nearly all actives have a fitted effect of over 55% in size. As to conditions: RealTime-Glo luminescence; series mostly up to 76.8 µM. The procedure, abridged:
as §3

The nature of assay [15]: qHTS assay to identify small molecule antagonists of the estrogen related receptor signaling pathway with the pleiotropic PPARgamma coactivator (PGC) from Tox21 10K library (AID 1224841; call rule not given here). The settings on record: PGC/ERR reporter cell line, ONE-Glo luciferase, 18 h; series mostly up to 92.4 µM. The procedure, abridged: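 Antagonism in this quantitative HTS is taken from loss of luciferase signal in PGC/ERR cells. Cells (2,000/well) are treated with compounds in DMSO after a 6 h settling period and read by One-Glo luminescence after 18 h.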

The nature of assay [16]: qHTS assay to identify small molecule agonists of the estrogen related receptor signaling pathway with the pleiotropic PPARgamma coactivator (PGC) from Tox21 10K library (AID 1224842). Further: nearly all actives have a fitted effect of over 15% in size. The settings on record: PGC/ERR reporter cell line, luciferase ONE-Glo, 18 h; series mostly up to 92.4 µM. The procedure, abridged: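 PGC/ERR reporter cell line, 2,000 cells per well, incubated 6 h at 37 C before 23 nL compound in DMSO was added. After 18 h at 37 C, One-Glo luminescence read following 30 min at room temperature.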

The nature of assay [17]: qHTS assay to identify small molecule antagonists of the estrogen related receptor (ERR) signaling pathway from Tox21 library (AID 1224848). Further: nearly all actives have a fitted effect of over 50% in size. The settings on record: ERR reporter cell line, luciferase antagonist mode, 18 h; series mostly up to 92.4 µM. The procedure, abridged:
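Luminescent reporter read-out (ONE-Glo) from NTP's ERR cell line after 18 h treatment at 37 C with DMSO-dissolved Tox21 compounds; cells pre-plated 6 h beforehand at 2,000 per well.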

Assay [18] is described as follows: qHTS assay to identify small molecule agonists of the estrogen related receptor (ERR) signaling pathway from Tox21 library (AID 1224849; calls by dose curve; further: nearly all actives have a fitted effect of over 15% in size). As to conditions: ERR reporter cell line, ONE-Glo luciferase, 18 h; at 92.4 µM (top of the series). The procedure, abridged: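 Agonist signal is luciferase luminescence from an ERR reporter cell line treated 18 h at 37 C with DMSO-dissolved compounds, read 30 min after ONE-Glo addition at room temperature.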

Assay [19] can be described thus: qHTS assay to identify small molecule antagonists of the estrogen related receptor signaling pathway with the pleiotropic PPARgamma coactivator (PGC) from Tox21 10K library - cell viability counter screen (AID 1224840; active means well fitted cell-killing curve with a large enough effect in the repeat runs, not every such curve was filed as active; further: nearly all actives have a fitted effect of over 40% in size). As to conditions: PGC/ERR reporter cells viability, CellTiter-Fluor, 17.5 h; series mostly up to 92.4 µM. The procedure, abridged:
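Step one, plate 2,000 PGC/ERR cells per well; step two, incubate 6 h at 37 C/5% CO2; step three, pin-transfer compounds; step four, incubate 17.5 h; step five, add CellTiter-Fluor and read fluorescence after 30 min.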

“And” between values parts separate entries of the source, which are not always exact repeats. Equal entries are not always repeated. Unmarked numbers belong to inactive results. Records with an inconclusive call do not appear. The source made the active and inactive calls. Unless noted, the call rests on the fitted dose curve; in most records, active means well fitted curve in the direction sought with a large enough effect in the repeat runs; inconclusive means weak or mixed curves; inactive means no such curve, though single readings can be large; an effect the other way counts as inactive or inconclusive.
On the % scale 0 is the no-effect control and ±100 the full control effect.

Nuclear receptor subfamily 1 group I member 3 (Homo sapiens), sequence (Q14994 whole entry, looked up): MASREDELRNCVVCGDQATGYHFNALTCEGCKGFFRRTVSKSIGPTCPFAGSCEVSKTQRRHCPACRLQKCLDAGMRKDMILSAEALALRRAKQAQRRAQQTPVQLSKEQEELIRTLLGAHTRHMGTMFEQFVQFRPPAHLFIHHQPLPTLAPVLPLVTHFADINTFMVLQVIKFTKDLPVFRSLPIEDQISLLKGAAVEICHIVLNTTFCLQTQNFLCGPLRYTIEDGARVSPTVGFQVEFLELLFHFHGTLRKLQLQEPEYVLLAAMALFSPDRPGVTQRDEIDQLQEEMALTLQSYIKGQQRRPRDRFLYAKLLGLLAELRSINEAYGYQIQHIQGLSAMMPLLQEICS
Thyrotropin receptor (Homo sapiens), sequence (P16473 whole entry, looked up): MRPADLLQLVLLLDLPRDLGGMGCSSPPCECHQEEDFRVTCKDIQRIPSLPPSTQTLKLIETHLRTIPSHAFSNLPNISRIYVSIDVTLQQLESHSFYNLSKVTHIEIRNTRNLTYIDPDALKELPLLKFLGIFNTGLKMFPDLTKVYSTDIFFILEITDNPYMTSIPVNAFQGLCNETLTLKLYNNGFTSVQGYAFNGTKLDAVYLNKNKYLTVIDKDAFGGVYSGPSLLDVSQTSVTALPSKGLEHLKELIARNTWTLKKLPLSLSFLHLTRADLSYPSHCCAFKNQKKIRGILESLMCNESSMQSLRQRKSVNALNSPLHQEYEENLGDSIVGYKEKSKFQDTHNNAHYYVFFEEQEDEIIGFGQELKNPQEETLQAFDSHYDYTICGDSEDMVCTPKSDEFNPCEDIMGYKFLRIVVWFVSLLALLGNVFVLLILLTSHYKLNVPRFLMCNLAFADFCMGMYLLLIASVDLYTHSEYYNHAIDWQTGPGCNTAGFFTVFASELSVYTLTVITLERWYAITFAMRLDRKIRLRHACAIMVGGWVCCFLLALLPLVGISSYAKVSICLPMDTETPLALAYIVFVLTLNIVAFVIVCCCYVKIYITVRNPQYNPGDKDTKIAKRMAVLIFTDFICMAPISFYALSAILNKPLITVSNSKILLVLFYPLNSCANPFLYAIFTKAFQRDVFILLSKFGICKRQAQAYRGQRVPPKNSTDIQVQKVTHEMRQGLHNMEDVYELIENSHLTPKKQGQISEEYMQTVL

Turning to `C1CC2OC2CC1C1CO1` (stereo unspecified), the Potency entry in assay [1], in [2], in assay [3], in assay [4], in assay [5] and in [7] was “inactive” in each case. Besides, the Potency entry in assay [9], in assay [10] and in assay [12] was “inactive” throughout. The result in assay [6], in assay [8], in assay [11], in assay [13] and in assay [14] was inactive.
As to `Clc1cccc(Cl)c1Cl`, the Potency entry in assay [1], in [2], in [15], in assay [3], in assay [4] and in [5] was “inactive” throughout. The Potency result in [17], in [9], in assay [10] and in assay [12] was “inactive” each time. Also, the result in assay [16], in assay [6], in [8], in assay [13] and in [14] was inactive. The activity change, positive = activation in assay [18] is 0.683%.
Regarding `ClCc1cccnc1`, the Potency entry in assay [1], in assay [2], in [19], in assay [3], in assay [4] and in assay [5] was “inactive” in each case. Besides, the Potency result in [7], in [9], in [10] and in [12] was “inactive” throughout. In addition, the outcome in assay [6], in assay [8], in assay [11], in assay [13] and in [14] was inactive.
Turning to `CN(N=O)c1ccccc1`, the Potency result in assay [1], in assay [2], in assay [15], in [3], in assay [4] and in [5] was “inactive” in each case. The Potency entry in assay [7], in assay [17], in assay [9], in [10] and in assay [12] was “inactive” in each case. Also, the call in [16], in [6], in assay [8], in assay [13] and in assay [14] was inactive. In assay [18], the activity change, positive = activation is 0% and 7.25%.
For the molecule `CC(Br)C(=O)O` (stereo unspecified), the Potency entry in assay [1], in assay [2], in [3], in assay [4], in [5] and in assay [7] was “inactive” in each case. For the same molecule, the Potency entry in [9], in [10] and in assay [12] was “inactive” throughout. Also, the outcome in assay [6], in assay [8], in assay [11], in assay [13] and in assay [14] was inactive.
Take `CCCC1COC(Cn2cncn2)(c2ccc(Cl)cc2Cl)O1` (stereo unspecified): the Potency entry in [1], in [3], in assay [4], in assay [5] and in assay [10] was “inactive” each time. The Potency is 62.3 µM (active) and 61.1 µM (active) in assay [2]; 22.3 µM (active) and 24.5 µM (active) in [9]. Further, the outcome in assay [6], in assay [8] and in assay [14] was inactive.
